Experimental data reported in PubChem BioAssay AID431 (Sanford-Burnham Center for Chemical Genomics, 2006).
In all, about 63,000 compounds went through this assay and about 1,100 (1.7%) were called active. For the sample, actives were picked, then their nearest neighbours and some compounds at random. Entries with a potency or affinity are not part of this list. Unmarked numbers belong to inactive results.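 How the source made its calls: active means compounds whose percent cytotoxicity in the single-dose primary screen, scaled between solvent and toxic-drug controls, exceeds 50; inactive means the rest.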

Assay: viability loss of HPDE-C7K cells – cell-based, fluorescence, HTS, primary screen (AID 431);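 further: 0% = DMSO solvent wells and 100% = doxorubicin-treated wells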
Settings: HPDE-C7K KRASV12 cells, Alamar Blue viability, 48 h; at 10 µM; hits give high values
In the case of `Cc1cccc(C(=O)NC2CC3CCCC(C2)N3C(=O)NC2CCCCC2)c1` (centres undefined), the cytotoxicity is reported as -1.9%. In the case of `COC(=O)c1ccccc1NC(=O)NCC1CCCO1` (centres undefined), the cytotoxicity is reported as 8.4%. Work on `O=c1[nH]c(Nc2ccccc2)cc2ccccc12` yielded a cytotoxicity of 0.6%. With `CCOc1ccc(-c2c(C#N)c(N)nc3c2c(=O)n(C)c(=O)n3C)cc1OC` the cytotoxicity was -3.8%. Compound `O=C(CN1CCN(c2ccccc2)CC1)Nc1cccc(C(F)(F)F)c1` has a cytotoxicity of 4.9%. `Cn1c(CNc2ccc(Cl)cc2)nc2ccccc21` showed a cytotoxicity of -9.8%. `COc1ccc(NC(=O)c2ccc(COc3ccccc3Br)o2)cc1OC` gave a cytotoxicity of 40.4%. `CCC(=O)N(CCc1ccccc1C)Cc1cc2cc3c(cc2[nH]c1=O)OCO3` gave a cytotoxicity of -20.6%. `CCCCCCOC(=O)C1=C(C)NC(=O)NC1c1ccc(O)cc1` (centres undefined) showed a cytotoxicity of -1.4%. `O=C(CSCc1ccccc1)Nc1nccs1` gave a cytotoxicity of -4.5%. In the case of `O=C(NC1CCCCC1)C(c1ccccc1F)N(Cc1ccco1)C(=O)Cn1nnc2ccccc21` (centres undefined), the cytotoxicity is reported as 65.1% (active). `CC(=O)OCCOc1nc(N(C)C)nc(N(C)C)n1` gave a cytotoxicity of -13.1%. `CCCC(=O)NCCCCNC(=O)CCC` gave a cytotoxicity of -12.2%. With `c1ccc(Cn2nnnc2CN2CCN(Cc3ccc4c(c3)OCO4)CC2)cc1` the cytotoxicity was -0.4%. `CC1CC(C)CN(c2nc3c(c(=O)[nH]c(=O)n3C)n2CCSc2nc3ccccc3o2)C1` (centres undefined) showed a cytotoxicity of 2.4%. `CCCCN(CC)S(=O)(=O)N1CCC(C(=O)NCc2ccc(F)cc2)CC1` showed a cytotoxicity of -8.2%. `CCCCc1ccc(-c2ccc(C)cc2O)nc1` showed a cytotoxicity of -28%. For `CCOC(=O)c1[nH]c2ccc(F)cc2c1NC(=O)C(C)N1CCc2cc(OC)c(OC)cc2C1` (centres undefined), the cytotoxicity was 53.6% (active). `COCCCn1cnc2c(c1=O)c1nc3ccccc3nc1n2-c1ccc(C)cc1` gave a cytotoxicity of -9.5%. For `CCCn1c(NC(=O)c2cccc(S(=O)(=O)N3CCCC3)c2)nc2ccccc21`, the cytotoxicity was 54% (active). For `Cc1ccc(NCc2nnc3n2CCCCC3)cc1`, the cytotoxicity was -2.7%. For `C=CCn1c(N)c(C(=O)Nc2ccccc2)c2nc3ccccc3nc21`, the cytotoxicity was 60.6% (active). With `Cc1c(-c2nc(N)nc(Nc3ccccc3)n2)oc2ccccc12` the cytotoxicity was 68.7% (active). For `CCC(=O)N1c2ccccc2NC2=C(C(=O)CC(c3ccco3)C2)C1c1ccco1` (centres undefined), the cytotoxicity was 7.6%. Work on `Cc1csc(=N)n1CC(=O)N1CCc2ccccc21` yielded a cytotoxicity of -5.1%. For `CCCCn1c(SCN2C(=O)c3ccccc3C2=O)nc2cc(S(N)(=O)=O)ccc21`, the cytotoxicity was -14.9%. For `CC(C)(C)c1ccc(-c2nc(C#N)c(NCc3ccncc3)o2)cc1`, the cytotoxicity was 60.5% (active). Work on `Cc1nc(N2CCc3ccccc3C2)[nH]c(=O)c1CCC(C)C` yielded a cytotoxicity of 8.4%. `COc1ccc(-c2c(C)nn3c(N4CCN(Cc5ccccc5)CC4)cc(C)nc23)cc1OC` gave a cytotoxicity of -4%. Work on `C=CCOc1ccccc1CNn1nnnc1N` yielded a cytotoxicity of -4.5%. `COc1cccc(-c2nnc(NC(=O)c3ccccc3Br)o2)c1` showed a cytotoxicity of 24.6%. With `CCOc1ccc(-c2[nH]ncc2-c2ccc(OC)c(OC)c2)c(O)c1` the cytotoxicity was 51.8% (active). `CCOC(=O)c1ccc(CNC(=O)c2cc3cccc(OC)c3oc2=O)o1` showed a cytotoxicity of -2.4%. `O=C1c2oc3ccccc3c(=O)c2C(c2ccc(Br)cc2)N1c1ncccn1` (centres undefined) showed a cytotoxicity of 5.4%. With `Cc1nc(SCC(=O)NCc2ccco2)c2c3c(sc2n1)CCCC3` the cytotoxicity was 2.5%. Compound `CS(=O)(=O)N1CCc2cc(S(=O)(=O)N3CCN(Cc4ccc5c(c4)OCO5)CC3)ccc21` has a cytotoxicity of 7.7%. Compound `COc1ccc(C(=O)O)cc1F` has a cytotoxicity of 2.5%. For `COC(=O)c1ccc(-c2nc3ccc(C)cc3o2)cc1`, the cytotoxicity was 54.8% (active). In the case of `O=C(COC(=O)CCC1CCCC1)Nc1ccc(Cl)cn1`, the cytotoxicity is reported as -7.1%. `O=C(NCc1ccccn1)c1ccc(/C=N/O)nc1` gave a cytotoxicity of 0.9%. Compound `CC1(C)CC(=O)C2=C(C1)Oc1ncn(CCCn3ccnc3)c(=N)c1C2c1ccccc1` (centres undefined) has a cytotoxicity of 9.8%. In the case of `N#Cc1c(NC(=O)CSc2nnnn2C2CCCC2)sc2c1CCCC2`, the cytotoxicity is reported as 50.4% (active). In the case of `O=C(CN1CCN(C(=O)c2cccs2)CC1)NC1CCCCC1`, the cytotoxicity is reported as -4.4%. `CC(C)(C)OC(=O)N[C@@H](Cc1ccccc1)c1nnc(S(=O)(=O)Cc2cccc(F)c2)o1` gave a cytotoxicity of -21.9%. Work on `COc1ccc(-c2cc(C(=O)Nc3ccccc3SC)no2)cc1OC` yielded a cytotoxicity of 1.4%. With `COc1ccc(CCNc2oc(COc3ccccc3F)nc2C#N)cc1` the cytotoxicity was 23.7%. In the case of `CCOc1ccccc1NC(=O)Cn1nnc(C(=O)Nc2ccccc2Cl)c1N`, the cytotoxicity is reported as 3.6%. With `O=C(c1cccs1)N1CCC(c2nc3c(nnn3Cc3ccccc3)c(=O)[nH]2)CC1` the cytotoxicity was -36%. Compound `CCN1C(=O)c2cccc3c(NC(=O)c4ccc(S(=O)(=O)N(C)C)cc4)ccc1c23` has a cytotoxicity of 0%.
